The supplement of paper PMC6555819

Columns and labels:
Test in all cases: PBM binding z-score (relative to random genomic background probes); higher = stronger binding; sequences stand for … in GC…GCGATTGACAGCGTAGAATGAAGG
[1] = tested on: RARb homodimer (NR concentration 270 nM)
Summary of the method: (§1)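 Binding z-scores take random background probes as their reference. They come from custom Agilent 4×180K protein-binding microarrays incubated 1 h with ligand-free nuclear receptor dimers, with antibodies against each partner (one per run) detecting binding. Scanned fluorescence was regression-normalized.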

[2] = tested on: RARg:RXRa (NR concentration 270 nM, RXRa partner concentration 90 nM)
Summary of the method: as §1

[3] = tested on: RARg homodimer (NR concentration 270 nM)
Summary of the method: as §1

[4] = tested on: RXRa DBDmut IVT, anti-RXR (DBD mutation: RXRa K156A/R161A, NR concentration 90 nM)
Summary of the method: as §1

[5] = tested on: RXRa homodimer (NR concentration 180 nM)
Summary of the method: as §1

[6] = tested on: THRa:RXRa (NR concentration 90 nM, RXRa partner concentration 90 nM)
Summary of the method: as §1

[7] = tested on: THRa homodimer (NR concentration 90 nM)
Summary of the method: as §1

[8] = tested on: VDR homodimer (NR concentration 270 nM)
Summary of the method: as §1

Sequence	PBM binding z-score [1]	PBM binding z-score [2]	PBM binding z-score [3]	PBM binding z-score [4]	PBM binding z-score [5]	PBM binding z-score [6]	PBM binding z-score [7]	PBM binding z-score [8]
TCTTGGAGATCAACAGGAGGTTAAGAAAGATCGA	0.488	1.9	0.145	0.185	1.3	1.14	-0.452	-0.283
CTCGAAAGGTCGGTTGGGGTGAGTATACGGATAA	2.88	3	2.42	1.18	2.69	4.95	1.86	1.55
TCTAGTTGGTCAGAGGTCACACACTCGAAATGCG	4.5	6.07	5.24	1.92	6.47	3.99	2.52	3.35
CGAACTAGGTCAAGAACAGTGAATCTCCGCACGC	2.48	3.31	4	1.65	2.36	2.33	0.755	0.197
TCTTGTAGATGAACAGGAGGTTAAGAAAGATCGA	0.252	0.473	0.0838	0.572	0.784	0.65	-0.383	-0.297
CCTGCGAGGTCAATGGTCAGCTAAAGCAGCTCGC	4.2	6.01	5.99	4.37	5.95	3.8	2.37	3.63
TCGAGTCGGTTAGTCGGGGCATTCAGCCAACATA	-0.0359	-0.443	-0.657	0.05	-0.48	0.291	-0.232	0.101
CCTAGCAGGCCAGGGTCAGTCAAGCATTTCGCTT	2.16	2.07	1.85	-0.296	1.65	1.75	0.116	0.172
GCATATAGGTAATACAAGGTAAAAGTCCGATTGT	-0.415	0.25	0.58	0.137	0.294	3.49	0.0793	-0.0351
ACAGACAGGGGAGTGAAGGTAACTCAGCTGGACG	0.179	-0.128	0.208	-0.277	0.0403	0.674	0.101	-0.467
ACTAGGAGGCCAAGTTTGGGTCACTCAAACAAAG	2.66	3.46	2.56	0.0297	1.08	2.74	1	0.935
CCAGACAGGTGAAAGGTAAATCAGTCTGGTACGC	0.653	1.04	0.721	-0.121	1.85	0.832	-0.308	0.0909
CGTCCACGGTCAGAGAGGTCAGTGAATGCCGAGT	4.32	3.6	4.74	0.914	2.75	2.54	0.458	2.11
CGTCCCAGGTCAGAGAGGTCAGTGAATGCCGAGT	4.89	5.03	5.73	1.72	4.33	4.24	2.92	4.31
GGAACGAGGGCAAGTTTATAGCAGAGTTTGATGG	1.78	1.5	2.19	2.62	0.81	1.07	0.0695	2.89
AATACAGGGTCACTAGGACAGAGTAGGTACGAAT	3.32	5.16	4.79	2.9	5.5	3.64	1.72	2.97
CCTAGCAGGCCAATGTGGGTCACTCAAGGCTTGA	2.16	1.23	1.02	-0.341	1.15	2.63	-0.567	-0.0479
CAGCCTAGGTCAGGGCCAGTATTGGAGGAACGTT	2.67	2.91	3.91	-0.14	1.62	2	0.259	-0.444
CAAACTAGGTCACGGAAGGTCAAAGTCGAATGAC	5.47	7.13	7.4	2.45	7.3	5.24	2.79	3.53
GCTATTAGTGGAAAGGGCAACCGAATGATTCTCG	1.77	1.05	1.12	0.693	0.775	0.344	-0.457	-0.143
CAAACTAGGACAAAGGTCAAAGTCGAGCCAACCA	4.67	6.7	5.88	2.3	7.22	4.13	1.18	2.51
TCGCGGAGGACACGAAAGGTCAGAGCTCGACATC	4.42	4.79	5.1	0.362	3.86	3.6	0.956	0.898
TCTAGTTGGTCACGGACGTCACACACGACGGGTA	1.04	1.2	1.55	0.677	0.866	0.233	-0.0119	0.188
CCAGAAAGGTGAGAAGGTAACTCAGCCTCGATTA	1.43	2.36	1.91	0.256	1.53	0.725	0.0189	-0.238
GCGACTGGGGCAAAGCAGATTACCATAAGGTTGG	-0.011	0.122	0.273	-0.0663	0.0208	-0.00555	-0.248	-0.153
TCATATAGGTAAACAGGTGACAGTCCGTAAGTTA	0.765	0.72	0.419	1.37	1.12	0.614	0.354	0.168
AGAACGAGGGCCCGCTGAGTTGATAGCAGAGTAG	-1.16	-0.775	-0.722	-0.659	-0.399	-1.6	-0.89	-0.586
GTAACAAGGTGAATAGGTCGTTGATGAGTAGGCG	1.9	2.74	1.68	0.149	2.29	2.06	0.594	0.415
